ERK EGF inh: EGF-driven ERK pathway inhibition | HEK293-V1b, EGF-stimulated phospho-ERK AlphaScreen | Potency, µM (doses to about 11.5 µM), usual class: inhibitors | 130,000 tested, 0.41% active | AID 1454; active means well fitted inhibition curve with a large enough effect; further: nearly all actives have a fitted effect of over 55% in size
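Readout: AlphaScreen signal for phosphorylated ERK in lysed HEK293 cells stably expressing V1b. Stimulus 25 nM EGF, 5 min, following 30 min compound exposure. Data scaled to DMSO basal and full EGF activation.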
A number is an active result; – = inactive; ! = a repeat was not active. Shown is part of a subset that was picked to be rich in hits.

SMILES	ERK EGF inh
O=C(NCCCc1nc2ccccc2[nH]1)c1ccc(F)cc1	–
COC(=O)c1cccc(Nc2nc(-c3cccnc3)nc3ccccc23)c1	–
CCN=C1S/C(=C\c2ccc(N3CCOCC3)cc2C)C(=O)N1CC	–
Cc1cccc(NC(=O)CSc2ccc(C(N)=O)cc2[N+](=O)[O-])c1C	–
COc1cc(/C=N/N=C(N)N)ccc1OCc1ccc(Cl)cc1	–
O=C(O)c1ccc(OCC(F)(F)F)nc1	–
O=C(Nc1cccc(Br)c1)c1ccc(OC2CSC2)cc1	25µM
COc1cc(O)c(C(CCN2CCN(c3ccccc3)CC2)c2ccc(N(C)C)cc2)c(OC)c1 (stereo not drawn)	18µM
CCC(C)NC(=O)C1CCCN1S(=O)(=O)c1ccc(Cl)cc1 (stereo not drawn)	–
COC(=O)[C@@H]1C[C@H]2CC[C@H](O)C[C@H]2N1Cc1c(F)cccc1Cl	–
COc1ccc(C2C3(C#N)C(N)=NC(OC)(OC)C23C#N)cc1 (stereo not drawn)	25µM
Cn1cc(C(=O)CCl)c2ccccc21	–
COC(=O)c1ccccc1NC(=O)COC(=O)c1ccccc1N=Nc1ccc(N(C)C)cc1	14µM
NC(N)=NC(N)=Nc1cccc2ccccc12	–
C[n+]1cc2c3c(ccc2c2ccc4cc5c(cc4c21)OCO5)OCO3	25µM!
COc1ccccc1CCn1c(=O)c(-c2ccccc2)nc2cncnc21	–
COc1ccc2c(c1)O[C@H](c1ccc3c(c1)OCO3)[C@@H](OC(=O)NCCc1ccc(OC)c(OC)c1)C2=O	–
O=C(Nc1ccc2ccccc2c1)[C@@H]1C[C@H]1[C@@H](NP(=O)(c1ccccc1)c1ccccc1)c1ccccc1	–
COCCNc1nc(C)nc2c1nc(-c1ccccc1)n2CCCN1CCCCC1C (stereo not drawn)	–
CC(C)S(=O)(=O)c1cnc(-c2ccccn2)nc1N	–
Cc1ccc(Nc2nnc(-c3ccccc3N)o2)cc1C	–
OC(CN1CCNCC1)Cn1c2ccc(Br)cc2c2cc(Br)ccc21 (stereo not drawn)	28µM
CC1(C)Oc2ccc3ccc(=O)oc3c2CC1=O	–
CCCCC/C=C\C/C=C\CC1OC1C/C=C\CCCC(=O)O (stereo not drawn)	–
CN1C(=CC=C2C=C(I)C(=O)C(I)=C2)C(C)(C)c2ccccc21	13µM
SMILES	ERK EGF inh
O=C(O)c1cccc2c(-c3ccccc3)c(-c3ccccc3)[nH]c12	–
Cc1nn(CC(=O)NCc2cc3ccccc3[nH]2)c(C)c1[N+](=O)[O-]	14µM
CN1CCN(C(N)=NC(=O)c2ccccc2)CC1	–
C#CCn1cc(/C=N/Nc2nc3ccccc3[nH]2)c2ccccc21	25µM
Cc1ccc(C(=O)c2cc3ccccc3o2)cc1[N+](=O)[O-]	22µM
CN(C(=O)COC(=O)c1ccc2c(c1)OCCO2)c1ccccc1	–
C[C@@H]1CC[C@@]2(OC1)OC1CC3C4CC=C5CC(O)CCC5(C)C4CCC3(C)C1[C@@H]2C (stereo partly drawn)	–
Cn1nc(-c2ccccc2)c(N2CCCCC2)cc1=O	–
O=C(O)CN1C(=O)/C(=C/C=C/c2ccccc2)SC1=S	–
COC(=O)[C@@]1(Cc2ccccc2)[C@H]2c3cc(C(=O)N4CCCC4)[nH]c3C[C@H]2CN1C(=O)c1ccccc1	–
O=C(O)c1ccccc1-c1ccccc1C(=O)NNc1ccc([N+](=O)[O-])cc1	–
COc1c2ccoc2nc2c(OC)c(O[C@@H]3O[C@H](C)[C@@H](O)[C@@H](O)[C@H]3O)ccc12	–
C=CCOC(=O)C1=C(C)NC(C)=C(C(=O)OCC=C)C1/C=C/c1ccccc1	25µM
Oc1cc2c(cc1O)C1c3ccc(O)c(O)c3OCC1(O)C2 (stereo not drawn)	11µM!
CNc1cc(OC)c(C(=O)N[C@@H]2CCN(Cc3ccccc3)[C@H]2C)cc1Cl	–
O=C(O)c1ccc(NS(=O)(=O)c2ccsc2C(=O)O)cc1	–
O=C(c1ccccc1)N1CCN(C(=S)NCc2ccc3c(c2)OCO3)CC1	–
O=C(Oc1ccccc1)N1CCC2(CC1)CCN(c1ccccc1)CC2	–
CC(=O)N(C1=C(Cl)C(=O)c2ccccc2C1=O)C1CCCCC1	25µM
COc1ccc([N+](=O)[O-])cc1Nc1ncnc2ccccc12	–
Cc1ccc2c(Cl)c(C(=O)Nc3ccc4c(c3)OCO4)sc2c1	–
O=S(=O)(c1ccccc1)N1CCC2(CC1)CN(c1ncccn1)C2	–
Cc1c(CCOC(=O)c2cccc([N+](=O)[O-])c2)sc[n+]1CC(=O)c1ccccc1	–
O=S(=O)(c1ccccc1)N1CCC2(CCCN(Cc3ccncc3)C2)CC1	–
CC1CCCN(C2=C(Cl)C(=O)N(c3cccc(Cl)c3)C2=O)C1 (stereo not drawn)	–
SMILES	ERK EGF inh
Cc1ccc(-c2csc3ncnc(Nc4ccc(C(=O)O)cc4)c23)cc1	–
CN1C=CC=C/C1=C1/SC(=S)N(Cc2ccccc2)C1=O	–
COc1ccccc1CNc1ncncc1-c1ccoc1	–
O=[N+]([O-])c1ccccc1/C=C/C=N/n1c(-c2ccccc2)n[nH]c1=S	–
CC12C=C(/C=C/c3ccc(Br)cc3)C(C)(C1)[C@H](c1ccc(Br)cc1)CC2=O (stereo partly drawn)	–
CCC1=C2CC[C@H]3C(=O)NC(=O)[C@H]3[C@H]2[C@@]2(Cc3ccccc3)C(=NCC3CC3)OC(=O)N2C1=O	–
COc1cc(OC)c2c(c1Cl)O[C@@]1(C2=O)[C@H](C)CC(=O)C[C@@H]1OC	–
Nc1ccc(N=Nc2ccccc2)c2ccccc12	18µM
C=CCOC(=O)C1=C(C)NC(C)=C(C(=O)OCC=C)C1c1ccco1	–
O=C1c2ccccc2-c2cccc(C(=O)N3CCCCC3)c21	–
NC(=O)Cc1nc2scc(-c3ccccc3)c2c(=O)[nH]1	–
CN=c1scc(-c2ccccc2F)n1/N=C/c1ccc(O)c(O)c1O	28µM
C[n+]1c(/C=C/c2ccc3c(c2)OCO3)ccc2ccccc21	–
